Experimental data published in PubChem BioAssay (Tox21).
Records with an inconclusive call do not appear. The source made the active and inactive calls. Unless noted, calls come from the whole dose curve; as a rule, active = well fitted curve in the direction sought with a large enough effect in the repeat runs; inconclusive = weak or mixed curves; inactive = no such curve, though single readings can be large; an effect the other way counts as inactive or inconclusive.

Assays:
[1] = qHTS assay to identify small molecule agonists of the retinoic acid receptor (RAR) signaling pathway (AID 1159553)
Outline: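 Luminescence was measured 30 min after luciferase reagent addition at room temperature. Before that, C3RL4 reporter cells (1,000 per well, plated overnight) were treated with compound for 6 hr at 37 C and 5% CO2.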

[2] = molecular target: Luciferin 4-monooxygenase (Photinus pyralis) (UniProt P08659); assay: qHTS assay to identify small molecule inhibitors of firefly luciferase (AID 1224835); note: series mostly up to about 120 µM; nearly all actives have a fitted effect of over 25% in size
Luciferin 4-monooxygenase (Photinus pyralis), sequence (P08659 whole entry, looked up): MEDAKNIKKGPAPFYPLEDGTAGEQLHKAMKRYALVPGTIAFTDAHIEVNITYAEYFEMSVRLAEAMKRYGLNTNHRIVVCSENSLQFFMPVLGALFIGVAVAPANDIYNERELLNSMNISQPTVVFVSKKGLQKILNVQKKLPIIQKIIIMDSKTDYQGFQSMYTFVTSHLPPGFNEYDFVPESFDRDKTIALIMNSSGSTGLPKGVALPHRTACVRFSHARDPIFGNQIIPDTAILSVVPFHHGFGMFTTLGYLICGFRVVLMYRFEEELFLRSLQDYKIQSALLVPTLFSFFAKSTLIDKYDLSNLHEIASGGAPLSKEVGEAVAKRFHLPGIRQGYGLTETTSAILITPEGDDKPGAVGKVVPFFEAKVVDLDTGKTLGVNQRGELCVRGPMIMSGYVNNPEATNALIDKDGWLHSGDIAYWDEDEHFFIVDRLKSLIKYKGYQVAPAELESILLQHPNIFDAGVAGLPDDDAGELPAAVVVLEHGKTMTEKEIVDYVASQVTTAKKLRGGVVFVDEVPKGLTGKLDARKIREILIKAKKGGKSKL
Outline: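 Biochemical qHTS: compounds run as interplate titrations against purified firefly enzyme, with D-luciferin and ATP each at its KM concentration. Light output recorded by CCD imaging.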

[3] = qHTS assay to identify small molecule agonists of the constitutive androstane receptor (CAR) signaling pathway - cell viability counter screen (AID 1224836); note: nearly all actives have a fitted effect of over 45% in size; note: potency is the fitted concentration of half-maximal effect
Outline: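 Cell viability multiplexed with the CAR agonist screen: CellTiter-Fluor fluorescence after 23 hr at 37 C. HepG2-CYP2B6-hCAR cells got compounds at 15 concentrations with PK11195 at 0.75 uM final.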

[4] = molecular target: Nuclear receptor subfamily 1 group I member 3 (Homo sapiens) (UniProt Q14994); assay: qHTS assay to identify small molecule agonists of the constitutive androstane receptor (CAR) signaling pathway (AID 1224839); note: nearly all actives have a fitted effect of over 15% in size; note: potency is the fitted concentration of half-maximal effect
Nuclear receptor subfamily 1 group I member 3 (Homo sapiens), sequence (Q14994 whole entry, looked up): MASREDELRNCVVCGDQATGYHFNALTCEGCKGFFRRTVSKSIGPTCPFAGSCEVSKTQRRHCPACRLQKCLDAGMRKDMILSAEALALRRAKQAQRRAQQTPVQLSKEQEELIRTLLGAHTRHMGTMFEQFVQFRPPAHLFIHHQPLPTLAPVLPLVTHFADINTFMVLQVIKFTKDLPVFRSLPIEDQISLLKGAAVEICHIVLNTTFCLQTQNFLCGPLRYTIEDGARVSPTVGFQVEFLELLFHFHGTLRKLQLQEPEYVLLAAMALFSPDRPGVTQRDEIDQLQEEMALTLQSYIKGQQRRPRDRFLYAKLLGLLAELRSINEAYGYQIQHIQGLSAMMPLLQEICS
Outline: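 Luminescent ONE-Glo read-out after 24 hr, 37 C exposure of double-stable HepG2-CYP2B6-hCAR reporter cells to a 15-point compound series, in the presence of 0.75 uM PK11195 (final).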

[5] = qHTS assay to identify small molecule antagonists of the estrogen related receptor signaling pathway with the pleiotropic PPARgamma coactivator (PGC) from Tox21 10K library (AID 1224841; call rule not given here; note: series mostly up to about 92 µM; actives are mostly falling curves and most rising ones were filed inactive; nearly all actives have a fitted effect of over 50% in size)
Outline: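 Luminescence (One-Glo, 30 min at room temperature) after 18 h compound treatment at 37 C of PGC/ERR reporter cells plated at 2,000 cells/well and settled 6 h beforehand.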

[6] = qHTS assay to identify small molecule agonists of the estrogen related receptor signaling pathway with the pleiotropic PPARgamma coactivator (PGC) from Tox21 10K library (AID 1224842); note: nearly all actives have a fitted effect of over 15% in size; note: potency is the fitted concentration of half-maximal effect
Outline: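 PGC/ERR reporter cell line, 2,000 cells per well, incubated 6 h at 37 C before 23 nL compound in DMSO was added. After 18 h at 37 C, One-Glo luminescence read following 30 min at room temperature.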

[7] = qHTS assay to identify small molecule antagonists of the retinoic acid receptor (RAR) signaling pathway (AID 1159552; note: nearly all actives have a fitted effect of over 50% in size; note: potency is the fitted concentration of half-maximal effect)
Outline: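 Luminescent RARE reporter read-out in C3RL4 cells: 6 hr co-treatment at 37 C of test compounds with retinol at 1 uM final. Cells plated overnight beforehand; luciferase reagent incubated 30 min at room temperature before reading.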

[8] = qHTS assay to identify small molecule antagonists of the estrogen related receptor (ERR) signaling pathway from Tox21 library - cell viability counter screen (AID 1224834); note: nearly all actives have a fitted effect of over 30% in size; note: potency is the fitted concentration of half-maximal effect
Outline: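 CellTiter-Fluor fluorescence, read after 30 min at 37 C, measures viability of ERR cells. Cells plated at 2,000/well and incubated 6 h before pin-tool compound addition, then exposed 17.5 hours at 37 C.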

[9] = qHTS assay to identify small molecule antagonists of the constitutive androstane receptor (CAR) signaling pathway - cell viability counter screen (AID 1224837); note: nearly all actives have a fitted effect of over 45% in size; note: potency is the fitted concentration of half-maximal effect
Outline: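 Cytotoxicity counter-screen: CellTiter-Fluor fluorescence after 23 h compound exposure (15-point qHTS) in double-stable HepG2-CYP2B6-hCAR cells, with 50 nM CITCO added.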

[10] = molecular target: Nuclear receptor subfamily 1 group I member 3 (Homo sapiens) (UniProt Q14994); assay: qHTS assay to identify small molecule antagonists of the constitutive androstane receptor (CAR) signaling pathway (AID 1224838);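 note: HepG2 cells stably expressing hCAR with CYP2B6 luciferase reporter stimulated by CITCO; nearly all actives have a fitted effect of over 40% in size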
Outline: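 Antagonism measured as luciferase signal (ONE-Glo, 30 min, room temperature) in CAR-stimulated cells: HepG2-CYP2B6-hCAR double-stable line exposed 24 hr at 37 C to compound in a 15-point series plus 50 nM CITCO.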

[11] = qHTS assay to identify small molecule antagonists of the estrogen related receptor signaling pathway with the pleiotropic PPARgamma coactivator (PGC) from Tox21 10K library - cell viability counter screen (AID 1224840; active = well fitted cell-killing curve with a large enough effect in the repeat runs, not every such curve was filed as active; note: nearly all actives have a fitted effect of over 40% in size; note: potency is the fitted concentration of half-maximal effect)
Outline: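 Counter-screen for cytotoxicity: after 17.5 h compound exposure at 37 C, CellTiter-Fluor reagent added to PGC/ERR cells for 30 min and fluorescence read. Cells were seeded at 2,000 per well 6 h before dosing.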

[12] = qHTS assay to identify small molecule agonists of the hypoxia (HIF-1) signaling pathway - cell viability counter screen (AID 1224844; calls by dose curve; note: nearly all actives have a fitted effect of over 50% in size)
Outline: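 Cytotoxicity measured by CellTiter-Glo ATP luminescence in the wells also read for beta-lactamase signal. Cells were HRE-bla ME-180 (2,000/well, 0.5% dialyzed FBS), exposed to compounds for 17 h at 37C.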

[13] = qHTS assay to identify small molecule antagonists of the retinoid acid receptor (RAR) signaling pathway - cell viability counter screen (AID 1159551); note: nearly all actives have a fitted effect of over 35% in size
Outline: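 Cytotoxicity counter screen: ATP content quantified by CellTiter-Glo luminescence in C3RL4 cells treated 6 hr at 37 C with compound and retinol (1 uM final). Cells plated at 1,000/well and cultured overnight before dosing.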

[14] = molecular target: Thyrotropin receptor (Homo sapiens) (UniProt P16473); assay: qHTS assay to identify small molecule agonists of the thyroid stimulating hormone receptor (TSHR) signaling pathway (AID 1224843; calls by dose curve; note: nearly all actives have a fitted effect of over 45% in size)
Thyrotropin receptor (Homo sapiens), sequence (P16473 whole entry, looked up): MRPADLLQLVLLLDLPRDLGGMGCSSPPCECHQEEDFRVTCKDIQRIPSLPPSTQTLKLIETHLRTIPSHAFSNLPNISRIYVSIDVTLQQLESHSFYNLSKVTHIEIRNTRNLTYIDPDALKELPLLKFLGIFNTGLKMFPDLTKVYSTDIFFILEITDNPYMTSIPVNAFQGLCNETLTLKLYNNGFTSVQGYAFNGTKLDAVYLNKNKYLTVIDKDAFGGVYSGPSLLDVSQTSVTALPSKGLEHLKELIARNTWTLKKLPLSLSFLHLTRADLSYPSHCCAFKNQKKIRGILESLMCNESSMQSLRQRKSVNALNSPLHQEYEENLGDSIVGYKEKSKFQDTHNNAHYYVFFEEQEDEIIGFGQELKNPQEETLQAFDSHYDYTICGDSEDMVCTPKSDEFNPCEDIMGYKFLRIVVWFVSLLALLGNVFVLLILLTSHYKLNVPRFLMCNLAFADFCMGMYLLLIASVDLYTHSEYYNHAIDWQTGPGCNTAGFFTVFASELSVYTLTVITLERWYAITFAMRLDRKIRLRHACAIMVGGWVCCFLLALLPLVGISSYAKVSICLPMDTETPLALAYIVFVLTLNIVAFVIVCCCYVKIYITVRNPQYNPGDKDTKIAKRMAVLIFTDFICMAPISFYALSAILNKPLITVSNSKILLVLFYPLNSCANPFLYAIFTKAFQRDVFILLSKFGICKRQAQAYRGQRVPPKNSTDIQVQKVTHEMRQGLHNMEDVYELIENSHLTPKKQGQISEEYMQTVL
Outline: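 HEK293/TSHR, 800 cells/well; cpd 30 min RT; add cAMP-d2 + anti-cAMP-cryptate, 1 h RT; fluorescence read on plate reader. 15-pt titration, n=3.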

[15] = qHTS assay to identify small molecule antagonists of the estrogen related receptor (ERR) signaling pathway (AID 1224819;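 note: luminescence from an ERR-driven luciferase reporter measured with One-Glo reagent; series mostly up to about 46 µM; nearly all actives have a fitted effect of over 50% in size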)
Outline: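 LOPAC library screened for antagonism as reduced One-Glo luminescence in ERR reporter cells (2,000/well). Compounds were added after 6 h pre-incubation and left 18 h at 37C; reading followed a 30 min room-temperature reagent step.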

[16] = qHTS assay to identify small molecule agonists of the estrogen related receptor (ERR) signaling pathway (AID 1224820)
Outline: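 Luminescence readout (One-Glo, 30 min RT) from NTP-supplied ERR cell line exposed to compounds for 18 h at 37 C. Cells seeded 2,000 per well and pre-incubated 6 h before pin-tool compound transfer.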

[17] = test system: estrogen-related receptor alpha (ERRalpha) with PGC-1alpha coactivator, human; assay: qHTS assay to identify small molecule antagonists of the estrogen related receptor signaling pathway with the pleiotropic PPARgamma coactivator (PGC) (AID 1224821; calls by dose curve)
Outline: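 PGC/ERR reporter cells; 6 h pre-incubation 37 C/5% CO2; pin-tool compound in DMSO, 18 h 37 C; One-Glo added, 30 min RT; luminescence read. qHTS antagonist mode.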

[18] = qHTS assay to identify small molecule agonists of the estrogen related receptor signaling pathway with the pleiotropic PPARgamma coactivator (PGC) (AID 1224823)
Outline: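 Luminescence readout (One-Glo, 30 min RT) from PGC/ERR cell line treated 18 h at 37 C with pin-tool-delivered DMSO compound solutions; cells plated 6 h before dosing. Quantitative HTS format.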

Measured: Potency

CCCOC(C(=O)OC1CCN(C)CC1)(c1ccccc1)c1ccccc1
inactive: [1] | [2] | [3] | [4] | [5] | [6]

COc1cc(Cl)ccc1Oc1ccc(Cl)cc1Cl
inactive: [7] | [8] | [3] | [9] | [10] | [11] | [12]
active: [4] 29.8 µM

CN1CCC(N(Cc2cccs2)c2ccccc2)CC1
inactive: [13] | [2] | [3] | [9] | [10] | [4] | [11] | [5] | [6] | [12]

CCCCNc1ccc(C(=O)OCCOCCOCCOCCOCCOCCOCCOCCOCCOC)cc1
inactive: [8] | [2] | [3] | [9] | [10] | [4] | [11] | [6] | [12]

CO[C@@H]1[C@H](OC(=O)/C=C/C=C/C=C/C=C/C(=O)O)CC[C@]2(CO2)[C@H]1[C@@]1(C)O[C@@H]1CC=C(C)C
inactive: [13] | [8] | [2] | [3] | [9] | [4] | [11] | [5] | [14]

CCCCCCCCCc1ccc(OCCOCCO)cc1
active: [8] 10.2 µM | [3] 6.44 µM | [9] 5.74 µM | [11] 10.2 µM
inactive: [2] | [10] | [4] | [12]

COc1ccc(C(=O)Nc2nc3ccccc3c(NCc3ccccc3)c2C#N)cc1
inactive: [2] | [3] | [9] | [10] | [11] | [6]
active: [4] 21.7 µM

CCN(CC)CCOC(=O)C(c1ccccc1)C1CCCCC1 (stereo unspecified)
active: [8] 29.8 µM
inactive: [1] | [2] | [3] | [9] | [10] | [4] | [12]

CCCCCCCCCCCCCCCCOS(=O)(=O)O
inactive: [13] | [2] | [3] | [9] | [10] | [4] | [11] | [6]

CNCCCN1c2ccccc2CCc2ccccc21
inactive: [2] | [10] | [4] | [11] | [14]

C=CC(=O)OCCOCCOC(=O)C=C
inactive: [2] | [4]
active: [7] 48.8 µM | [8] 38.7 µM | [9] 61.4 µM | [11] 30.8 µM | [6] 9.73 µM

CN(C)CCCN1c2ccccc2Sc2ccccc21
not listed: [1] | [6] | [7] | [8] | [12] | [14]
inactive: all other assays above

CCC(CC)Nc1ccc(C)c(C)c1
inactive: [13] | [8] | [2] | [3] | [9] | [10] | [4] | [11]

CN1CCC(=C2c3ccccc3Sc3ccccc32)CC1
inactive: [1] | [2] | [3] | [9] | [10] | [4] | [11] | [5] | [6]

COC(=O)C1=C(C)NC(COC(N)=O)=C(C(=O)OC(C)C)C1c1cccc(Cl)c1Cl (stereo unspecified)
inactive: [13] | [3] | [9] | [10] | [4] | [6] | [12]

CN(C)CCN(Cc1ccc(Cl)cc1)c1ccccn1
not listed: [5] | [6] | [13] | [15] | [16] | [17] | [18]
inactive: all other assays above

C[N+]1(CC2COC(c3ccccc3)(C3CCCCC3)O2)CCCCC1 (stereo unspecified)
inactive: [13] | [8] | [3] | [9] | [4] | [11] | [6] | [14] | [12]
